According to PubChem BioAssay (NCATS):
Results filed as inconclusive are left out. Calls of active or inactive are those of the source. Unless noted, the call rests on the fitted dose curve; in most records, active means well fitted curve in the direction sought with a large enough effect; inconclusive means small, poorly fitted or top-dose-only effect, or another doubt; inactive means no such curve, though single readings can be large; an effect the other way counts as inactive or inconclusive.

Key:
[1] = target: Lysosomal acid glucosylceramidase (Homo sapiens) (UniProt P04062); test: Glucocerebrosidase-p2 (AID 348; in the data active means potency below about 10 µM; further: potency means the concentration at half of the fitted maximal effect); settings: purified GBA, blue fluorogenic substrate, 40 min
Chain of Lysosomal acid glucosylceramidase (Homo sapiens) (P04062 whole entry, looked up): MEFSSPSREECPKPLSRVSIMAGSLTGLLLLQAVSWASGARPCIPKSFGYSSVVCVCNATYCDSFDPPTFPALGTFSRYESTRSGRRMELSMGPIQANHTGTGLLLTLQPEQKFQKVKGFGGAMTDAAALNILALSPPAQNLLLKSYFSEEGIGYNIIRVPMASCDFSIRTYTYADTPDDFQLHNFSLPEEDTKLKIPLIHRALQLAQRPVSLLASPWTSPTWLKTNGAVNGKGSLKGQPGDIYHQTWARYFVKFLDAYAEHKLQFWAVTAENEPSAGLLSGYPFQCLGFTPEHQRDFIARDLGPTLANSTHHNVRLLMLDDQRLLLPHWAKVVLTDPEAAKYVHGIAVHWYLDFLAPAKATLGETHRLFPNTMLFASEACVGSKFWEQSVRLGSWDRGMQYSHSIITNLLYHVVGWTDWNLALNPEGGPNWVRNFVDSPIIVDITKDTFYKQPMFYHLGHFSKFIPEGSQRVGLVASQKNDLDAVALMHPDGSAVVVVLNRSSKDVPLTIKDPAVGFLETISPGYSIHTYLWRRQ
Method in brief: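 Compounds titrated from 0.6 nM upwards against 0.2 nM enzyme in pH 5.9 citric acid/KH2PO4, taurocholate, tween-20; blue fluorogenic substrate 80 uM, 40 min room temperature, stopped and read Ex 365/Em 440 for AC50.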

[2] = AP1 Signaling Pathway (AID 357; active means well fitted curve in either direction with a large enough effect, not every such curve was filed as active;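 further: ME-180 reporter cells stimulated with EGF at its EC50 level; on the % scale 0 is the no-effect control and ±100 the full control effect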); settings: ME-180 AP-1-bla reporter, EGF-induced, beta-lactamase ratio, 5 h; at 7.69 µM (top of the series) unless noted
Method in brief: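 A ratiometric CCF4 readout (405 nm excitation; 460 and 530 nm emission) quantified AP-1-driven beta-lactamase in ME-180 cells after 5 h with compound and EC50 EGF; AC50 values were derived for activators and inhibitors.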

[3] = target: Cytochrome P450 1A2 (Homo sapiens) (UniProt P05177); test: p450-cyp1a2 (AID 410; calls by dose curve; further: potency means the concentration at half of the fitted maximal effect); settings: recombinant CYP1A2, luciferin-ME demethylation, luminescence; series mostly up to 57 µM
Chain of Cytochrome P450 1A2 (Homo sapiens) (P05177 whole entry, looked up): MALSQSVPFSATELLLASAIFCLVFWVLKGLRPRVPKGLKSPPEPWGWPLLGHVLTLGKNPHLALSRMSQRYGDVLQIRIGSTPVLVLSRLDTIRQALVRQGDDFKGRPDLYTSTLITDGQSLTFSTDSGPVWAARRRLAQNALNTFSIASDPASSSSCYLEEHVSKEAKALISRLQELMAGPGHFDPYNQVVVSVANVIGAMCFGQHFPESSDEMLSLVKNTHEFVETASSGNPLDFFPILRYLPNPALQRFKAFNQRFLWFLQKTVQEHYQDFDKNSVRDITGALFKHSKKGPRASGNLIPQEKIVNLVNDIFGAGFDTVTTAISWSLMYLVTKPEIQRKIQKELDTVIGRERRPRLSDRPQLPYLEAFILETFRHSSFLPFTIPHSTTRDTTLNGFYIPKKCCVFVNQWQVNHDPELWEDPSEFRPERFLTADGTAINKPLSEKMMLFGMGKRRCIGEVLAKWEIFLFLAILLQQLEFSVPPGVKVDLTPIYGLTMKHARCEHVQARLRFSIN
Method in brief: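 Luminescent readout of luciferin formed from Luciferin-ME by human CYP1A2; data normalized against complete inhibition by 57 uM furafylline. Enzyme 20nM, substrate 100uM at Km, 100mM KPO4 buffer, 60 min reaction at room temperature.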

[4] = NFAT Signaling Pathway (AID 444; active means well fitted curve in either direction with a large enough effect, not every such curve was filed as active;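 further: carbachol stimulus at about its EC50 of 1 µM final; on the % scale 0 is the no-effect control and ±100 the full control effect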); settings: Jurkat NFAT-bla M1, carbachol, beta-lactamase ratio, 5 h; at 7.69 µM (top of the series) unless noted
Method in brief: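 Jurkat cells carrying an NFAT-driven β-lactamase reporter and co-transfected muscarinic M1 receptor were treated with compound plus carbachol (1 uM final, an EC50 level) for 5 h at 37 °C. CCF4 loading followed for 1 h at RT; 460/530 nm ratio gave %activity.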

[5] = Stat Signaling Pathway (AID 446; active means well fitted curve in either direction with a large enough effect, not every such curve was filed as active;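 further: ME-180 cervical cancer cells given 40 pM IL-6 alongside compound; SIE-controlled beta-lactamase reporter measured as 460/530 nm FRET emission ratio; on the % scale 0 is the no-effect control and ±100 the full control effect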); settings: ME-180 SIE beta-lactamase reporter, IL-6 stimulated, 5 h; at 7.69 µM (top of the series) unless noted
Method in brief: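 ME-180 SIE-bla cells; overnight plating; cpd + IL-6 40 pM, 5 h, 37 C; LiveBLAzer 2.5 h RT; 460/530 nm emission ratio. Normalized to 300 pM IL-6 and 125 nM JAK inhibitor controls.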

[6] = target: Glucocorticoid receptor (Homo sapiens) (UniProt P04150); test: GR-GFP Redistribution (AID 450;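 active means compounds whose dose series gives a full or clear partial fitted curve of increased nuclear translocation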; further: potency means the concentration at half of the fitted maximal effect); settings: U2OS GR-GFP nuclear translocation, laser cytometry, 2 h
Chain of Glucocorticoid receptor (Homo sapiens) (P04150 whole entry, looked up, the tested form may be a part): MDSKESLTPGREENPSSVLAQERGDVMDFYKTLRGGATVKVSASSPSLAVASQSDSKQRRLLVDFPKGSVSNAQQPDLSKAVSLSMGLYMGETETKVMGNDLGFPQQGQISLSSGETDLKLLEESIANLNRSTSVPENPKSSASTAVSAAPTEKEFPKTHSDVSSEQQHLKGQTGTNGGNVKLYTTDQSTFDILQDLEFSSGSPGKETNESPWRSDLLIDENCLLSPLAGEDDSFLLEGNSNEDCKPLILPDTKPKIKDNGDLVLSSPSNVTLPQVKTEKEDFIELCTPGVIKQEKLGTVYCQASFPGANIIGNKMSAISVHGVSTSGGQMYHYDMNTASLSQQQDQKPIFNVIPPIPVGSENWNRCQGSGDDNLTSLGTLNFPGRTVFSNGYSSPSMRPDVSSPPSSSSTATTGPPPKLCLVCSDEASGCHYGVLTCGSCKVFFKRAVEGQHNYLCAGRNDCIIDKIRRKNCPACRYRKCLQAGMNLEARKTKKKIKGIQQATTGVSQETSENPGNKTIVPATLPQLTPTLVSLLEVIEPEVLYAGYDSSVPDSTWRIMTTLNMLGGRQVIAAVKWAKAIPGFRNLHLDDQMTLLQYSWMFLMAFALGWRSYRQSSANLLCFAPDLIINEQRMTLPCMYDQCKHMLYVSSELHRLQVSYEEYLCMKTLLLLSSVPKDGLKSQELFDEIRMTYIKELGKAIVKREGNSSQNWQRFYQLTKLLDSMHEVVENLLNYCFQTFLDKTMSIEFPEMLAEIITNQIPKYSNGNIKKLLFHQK

[7] = target: Glucocorticoid receptor (Homo sapiens) (UniProt P04150); test: GR-EFC Redistribution (AID 451; calls by dose curve; further: potency means the concentration at half of the fitted maximal effect); settings: CHO-K1 GR-EFC translocation, beta-gal luminescence, 2 h
Method in brief: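 CHO-K1 cells stably expressing nuclear-localized β-gal enzyme acceptor and GR fused C-terminally to the enzyme donor fragment; ligand-driven nuclear translocation restores β-gal by complementation. Compounds titrated up to 46 uM final, 2 h at 37 °C; luminescence read.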

[8] = target: Mitogen-activated protein kinase 10 (Mus musculus) (UniProt Q61831); test: JNK3 AlphaScreen Assay (AID 530; active means well fitted curve in either direction with a large enough effect, not every such curve was filed as active;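 further: kinase came from lysate of stimulated human HepG2 cells; signal reports phosphorylation of biotinylated GST-cJun 1-79 at Ser73 with 10 µM ATP; on the % scale 0 is the no-effect control and ±100 the full control effect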); settings: JNK3 lysate, c-Jun phosphorylation; series mostly up to 57.1 µM
Method in brief: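 Inhibitors reduce antibody binding to phosphorylated biotin-cJun, lowering AlphaScreen luminescence. Lysates from HepG2 cells pre-activated by IL-1beta plus TNF-alpha supplied JNK3; compounds were titrated.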

[9] = target: 3',5'-cyclic-AMP phosphodiesterase 4B (Homo sapiens) (UniProt Q07343); test: qHTS Assay for Inhibitors of PDE-IV (AID 607; active means well fitted activation curve with a large enough effect in the main read-out, with a control signal flat, not every such curve was filed as active; further: % of control where 0% means no effect); settings: HEK293 ACTOne CNG channel cells, membrane potential fluorescence; series mostly up to 22.9 µM
Chain of 3',5'-cyclic-AMP phosphodiesterase 4B (Homo sapiens) (Q07343 whole entry, looked up): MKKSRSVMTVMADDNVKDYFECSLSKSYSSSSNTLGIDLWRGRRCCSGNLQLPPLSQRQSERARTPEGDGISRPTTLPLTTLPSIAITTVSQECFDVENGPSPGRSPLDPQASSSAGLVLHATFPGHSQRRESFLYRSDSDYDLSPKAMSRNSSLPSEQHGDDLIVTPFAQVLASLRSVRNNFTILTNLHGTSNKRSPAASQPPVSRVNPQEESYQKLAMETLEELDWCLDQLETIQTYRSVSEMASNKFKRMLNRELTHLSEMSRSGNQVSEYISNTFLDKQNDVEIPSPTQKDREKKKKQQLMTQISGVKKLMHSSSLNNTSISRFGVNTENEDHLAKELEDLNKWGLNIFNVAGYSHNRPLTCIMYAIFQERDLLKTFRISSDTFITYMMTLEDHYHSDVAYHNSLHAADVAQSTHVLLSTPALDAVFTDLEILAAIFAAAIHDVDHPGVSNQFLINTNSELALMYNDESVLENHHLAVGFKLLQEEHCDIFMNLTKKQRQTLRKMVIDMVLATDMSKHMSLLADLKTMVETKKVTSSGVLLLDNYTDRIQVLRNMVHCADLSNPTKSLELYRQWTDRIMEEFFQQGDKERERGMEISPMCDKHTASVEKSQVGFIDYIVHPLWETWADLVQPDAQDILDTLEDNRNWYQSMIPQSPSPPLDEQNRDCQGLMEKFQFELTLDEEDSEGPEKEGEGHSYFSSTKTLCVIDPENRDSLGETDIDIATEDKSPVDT
Method in brief: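 ACTOne HEK293 cells carry a modified cAMP-gated CNG channel and express endogenous PDE4; plated 1000 cells/well, compounds up to 22.9 uM final. Membrane-potential dye fluorescence (ex 535/em 590) was read; parental cells received 10 uM forskolin + 100 uM RO 20-1724.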

[10] = qHTS Assay for Lipid Storage Modulators (AID 1519; calls by dose curve); settings: Drosophila S3 cells, BODIPY lipid droplet/cell ratio, laser cytometry, cells loaded with oleic acid; for activity change, negative = inhibition: at 57.5 µM (top of the series)
Method in brief: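 Cells seeded at 5,000 per well were treated with compounds over a concentration series and loaded with oleic acid (400 uM, as added). Lipid droplet fluorescence (488 nm excitation, 500-530 nm channel) was read by laser-scanning cytometry and normalized to 20 uM Triacsin C.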

[11] = target: Dual specificity protein kinase CLK4 (Homo sapiens) (UniProt Q9HAZ1); test: qHTS Assay for Inhibitors of CDC-like Kinase 4 (Kinase-Glo Assay) (AID 1770); settings: recombinant Clk4, Kinase-Glo ATP depletion luminescence; series mostly up to 66.7 µM; further: nearly all actives have a fitted effect of over 65% in size; further: potency means the concentration at half of the fitted maximal effect
Chain of Dual specificity protein kinase CLK4 (Homo sapiens) (Q9HAZ1 whole entry, looked up): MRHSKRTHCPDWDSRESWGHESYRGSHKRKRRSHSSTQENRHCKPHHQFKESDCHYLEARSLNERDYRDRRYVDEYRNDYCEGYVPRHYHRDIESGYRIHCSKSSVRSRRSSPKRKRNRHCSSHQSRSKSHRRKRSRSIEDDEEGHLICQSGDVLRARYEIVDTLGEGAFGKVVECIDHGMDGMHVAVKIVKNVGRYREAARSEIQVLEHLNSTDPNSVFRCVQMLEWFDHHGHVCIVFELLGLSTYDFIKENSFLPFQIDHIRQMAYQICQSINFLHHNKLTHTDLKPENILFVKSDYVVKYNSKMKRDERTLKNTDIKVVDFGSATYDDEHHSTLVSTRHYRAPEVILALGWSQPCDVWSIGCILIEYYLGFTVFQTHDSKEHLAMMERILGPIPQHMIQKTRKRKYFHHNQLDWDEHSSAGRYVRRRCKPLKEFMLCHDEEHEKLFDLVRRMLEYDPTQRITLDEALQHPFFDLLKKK
Method in brief: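 Recombinant human Clk4 (25 nM) phosphorylated RS repeat peptide (100 uM) with 1 uM ATP in Tris pH 7.5/MgCl2/EGTA/DTT/Triton buffer for 4.5 h at room temperature. Residual ATP was quantified by Kinase-Glo luciferase luminescence.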

[12] = target: Dual specificity protein kinase CLK4 (Homo sapiens) (UniProt Q9HAZ1); test: qHTS Assay for Inhibitors of CDC-like Kinase 4 (ADP-FP Assay) (AID 1795); settings: Transcreener ADP fluorescence polarization; series mostly up to 50 µM; further: on the % scale 0 is the no-effect control and ±100 the full control effect; nearly all actives have a fitted effect of over 60% in size
Method in brief: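 Recombinant human Clk4 (6.25 nM) phosphorylated RS repeat peptide (100 uM) with 1 uM ATP in Tris pH 7.5/MgCl2/EGTA/DTT/Triton buffer for one hour. ADP was quantified by Transcreener competitive fluorescence polarization against an ADP calibration curve.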

[13] = target: Ubiquitin carboxyl-terminal hydrolase 1 (Homo sapiens) (UniProt O94782); test: Inhibitors of USP1/UAF1: Pilot qHTS (AID 504865); settings: purified USP1/UAF1, Ub-rhodamine cleavage fluorescence; series mostly up to 54.9 µM;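 further: rhodamine fluorescence freed from ubiquitin-rhodamine substrate followed over time; top concentration of the series differs between compounds; on the % scale 0 is the no-effect control and ±100 the full control effect; nearly all actives have a fitted effect of over 35% in size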
Chain of Ubiquitin carboxyl-terminal hydrolase 1 (Homo sapiens) (O94782 whole entry, looked up): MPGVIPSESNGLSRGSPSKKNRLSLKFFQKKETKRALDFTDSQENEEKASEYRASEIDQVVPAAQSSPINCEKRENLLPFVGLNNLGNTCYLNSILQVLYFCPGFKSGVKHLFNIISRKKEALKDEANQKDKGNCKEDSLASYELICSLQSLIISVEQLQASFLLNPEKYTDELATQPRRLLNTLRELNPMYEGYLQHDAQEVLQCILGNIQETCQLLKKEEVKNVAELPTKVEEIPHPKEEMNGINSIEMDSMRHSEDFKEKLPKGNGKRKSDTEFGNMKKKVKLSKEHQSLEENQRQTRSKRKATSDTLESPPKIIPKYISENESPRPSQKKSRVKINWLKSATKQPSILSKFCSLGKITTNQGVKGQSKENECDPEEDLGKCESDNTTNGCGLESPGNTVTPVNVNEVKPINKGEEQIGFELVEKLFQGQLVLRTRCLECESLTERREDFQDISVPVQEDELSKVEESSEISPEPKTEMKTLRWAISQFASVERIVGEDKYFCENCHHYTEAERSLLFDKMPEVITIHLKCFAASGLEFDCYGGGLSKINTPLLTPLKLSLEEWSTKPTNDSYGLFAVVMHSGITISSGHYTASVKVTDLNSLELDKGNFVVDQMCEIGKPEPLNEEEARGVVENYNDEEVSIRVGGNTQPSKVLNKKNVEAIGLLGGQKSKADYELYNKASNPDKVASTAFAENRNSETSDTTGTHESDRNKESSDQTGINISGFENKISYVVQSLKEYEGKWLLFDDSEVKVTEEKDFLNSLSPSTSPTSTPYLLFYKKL
Method in brief: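 USP1/UAF1 complex (1nM) preincubated with compound 15 min at room temperature, then Ub-Rho substrate (150nM final) added. Fluorescence read kinetically at 480/540 nm, 6 reads every 60 seconds. Buffer: 50mM HEPES pH 7.8, 0.5mM EDTA, 0.1 mg/ml BSA, 1mM TCEP, 0.01% Tween-20.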

[14] = Primary qHTS for small molecule stabilizers of the endoplasmic reticulum resident proteome: Secreted ER Calcium Modulated Protein (SERCaMP) assay (AID 1508630); settings: SH-SY5Y GLuc-SERCaMP (Gaussia luciferase released on ER calcium loss) secretion, thapsigargin, luminescence; series mostly up to 38.4 µM; further: on the % scale 0 is the no-effect control and ±100 the full control effect
Method in brief: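 GLuc-SERCaMP-expressing SH-SY5Y cells, pretreated 16 h with compound, are challenged with thapsigargin to empty ER calcium stores; after 4 h, coelenterazine is added directly to the medium and luminescence is imaged.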

[15] = target: Cytochrome P450 2C19 (Homo sapiens) (UniProt P33261); test: qHTS Assay for Inhibitors and Substrates of Cytochrome P450 2C19 (AID 899); settings: recombinant CYP2C19, luciferin-H EGE luminescence; series mostly up to 57.1 µM; further: nearly all actives have a fitted effect of over 60% in size; further: potency means the concentration at half of the fitted maximal effect
Chain of Cytochrome P450 2C19 (Homo sapiens) (P33261 whole entry, looked up): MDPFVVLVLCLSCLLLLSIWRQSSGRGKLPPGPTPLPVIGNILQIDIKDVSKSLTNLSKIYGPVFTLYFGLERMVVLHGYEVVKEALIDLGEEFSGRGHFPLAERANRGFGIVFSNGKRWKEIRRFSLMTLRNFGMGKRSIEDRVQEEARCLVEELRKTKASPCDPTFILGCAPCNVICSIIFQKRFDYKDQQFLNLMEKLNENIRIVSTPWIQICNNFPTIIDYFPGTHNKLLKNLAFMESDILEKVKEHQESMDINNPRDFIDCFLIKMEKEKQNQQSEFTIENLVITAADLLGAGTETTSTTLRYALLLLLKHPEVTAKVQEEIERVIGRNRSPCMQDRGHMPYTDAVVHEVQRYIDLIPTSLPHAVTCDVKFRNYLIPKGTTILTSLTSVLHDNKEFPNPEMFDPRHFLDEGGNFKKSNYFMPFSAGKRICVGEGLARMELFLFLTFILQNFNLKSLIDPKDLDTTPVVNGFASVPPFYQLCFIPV
Method in brief: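 In 50mM KPO4, the reaction held 5nM enzyme and KM-level (10uM) Luciferin-H EGE; it ran 60 min at 37C after NADPH regeneration and a 10 min compound preincubation. Luminescence values were scaled to 57uM ketoconazole as complete inhibition.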

[16] = target: Dual specificity protein kinase CLK4 (Homo sapiens) (UniProt Q9HAZ1); test: qHTS Assay for Inhibitors of CDC-like Kinase 4 (ADP-Glo Assay) (AID 1771); settings: recombinant CLK4, ADP-Glo luminescence; series mostly up to 80 µM; further: nearly all actives have a fitted effect of over 70% in size; further: potency means the concentration at half of the fitted maximal effect
Method in brief: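 Luminescence from ADP-Glo reports ADP produced by 25 nM Clk4 acting on 100 uM RS repeat peptide with 1 uM ATP over 1 hr at room temperature; residual ATP is depleted before ADP is converted to ATP for detection.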

[17] = target: Cytochrome P450 3A4 (Homo sapiens) (UniProt P08684); test: qHTS Assay for Inhibitors and Substrates of Cytochrome P450 3A4 (AID 884); settings: recombinant CYP3A4, Luciferin-PPXE luminescence; series mostly up to 57.1 µM; further: potency means the concentration at half of the fitted maximal effect; nearly all actives have a fitted effect of over 50% in size
Chain of Cytochrome P450 3A4 (Homo sapiens) (P08684 whole entry, looked up): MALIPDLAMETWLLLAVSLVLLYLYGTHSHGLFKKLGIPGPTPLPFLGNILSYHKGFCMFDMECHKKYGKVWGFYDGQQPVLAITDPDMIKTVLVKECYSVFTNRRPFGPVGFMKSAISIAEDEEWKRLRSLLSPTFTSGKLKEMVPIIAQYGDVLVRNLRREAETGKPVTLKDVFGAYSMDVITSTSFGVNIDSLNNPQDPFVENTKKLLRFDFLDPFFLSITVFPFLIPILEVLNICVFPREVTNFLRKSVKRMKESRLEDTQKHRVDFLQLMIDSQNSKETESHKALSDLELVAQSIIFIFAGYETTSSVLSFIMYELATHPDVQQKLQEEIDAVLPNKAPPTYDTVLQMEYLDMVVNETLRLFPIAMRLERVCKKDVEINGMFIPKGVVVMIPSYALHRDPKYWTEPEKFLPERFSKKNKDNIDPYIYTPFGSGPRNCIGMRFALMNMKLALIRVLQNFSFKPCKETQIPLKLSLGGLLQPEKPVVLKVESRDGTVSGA
Method in brief: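 20 nM human CYP3A4 with 25 uM Luciferin-PPXE (at KM) in 200 mM KPO4, preincubated 10 min with compound; NADPH regeneration started a 60 min RT reaction. Luciferin detected by luminescence, normalized to 57 uM ketoconazole as full inhibition.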

[18] = target: Cytochrome P450 3A4 (Homo sapiens) (UniProt P08684); test: qHTS Assay for Activators of Cytochrome P450 3A4 (AID 885); settings: recombinant CYP3A4, Luciferin-PPXE luminescence, 60 min; series mostly up to 57.1 µM; further: nearly all actives have a fitted effect of over 65% in size
Method in brief: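 20nM CYP3A4 + 25uM Luciferin-PPXE (=KM), 200mM KPO4; cpd 10 min RT; NADPH regen, 60 min RT; stop w/ detection buffer, 20 min; luminescence. Normalized to 57 uM ketoconazole.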

[19] = measured here: cell count channel max response
[20] = measured here: lipid channel max response

CNc1cc(-c2ccccc2CN(C)C)ncn1
inactive: Potency [1] > 11.4 µM | activity change, negative = inhibition [2] 6.89% | activity change, negative = inhibition [4] -0.773% | activity, negative = inhibition [5] -3.02% | Potency [6] > 46 µM | Potency [7] > 46 µM | outcome [8] | Potency [9] | activity change, negative = inhibition [10] 2.26% | Potency [11] | Potency [12] | Potency [13] | Potency [14]
7.6%: max response [10, 19]
active: Potency [3] 31.6 µM
8.03%: max response [10, 20]

COCCn1c(=O)c(-c2ccc(F)cc2)nc2cnc(N3CCOCC3)nc21
16.8%: max response [10, 20]
inactive: Potency [1] > 11.4 µM | activity change, negative = inhibition [2] -9.35% | activity change, negative = inhibition [4] 16.8% | activity, negative = inhibition [5] -13.8% | Potency [6] > 9.22 µM | Potency [7] > 46 µM | outcome [8] | Potency [9] | activity change, negative = inhibition [10] 1.75% | Potency [11] | Potency [12] | Potency [13] | Potency [14]
active: Potency [3] 5.01 µM
15.7%: max response [10, 19]

COc1ccc(-c2nc3cnc(N4CCN(C)CC4)nc3n(Cc3cccs3)c2=O)cc1
18%: max response [10, 20]
inactive: Potency [1] > 11.4 µM | Potency [6] > 9.22 µM | Potency [7] > 46 µM | Potency [9] | Potency [15] | activity change, negative = inhibition [10] 1.59% | Potency [11] | Potency [16] | Potency [13] | Potency [14]
17.6%: max response [10, 19]

Cc1ccccc1-c1cncnc1NCc1cccs1
inactive: Potency [1] > 11.4 µM | activity change, negative = inhibition [2] 1.41% | activity change, negative = inhibition [4] 2.62% | activity, negative = inhibition [5] 3.53% | Potency [6] > 46 µM | Potency [7] > 46 µM | outcome [8] | Potency [18] | activity change, negative = inhibition [10] 5.75% | Potency [11] | Potency [12] | Potency [13] | Potency [14]
11.6%: max response [10, 19]
active: Potency [3] 3.16 µM | Potency [17] 0.501 µM | Potency [15] 0.794 µM
15.6%: max response [10, 20]

CN(C)c1ncnc2ccc(-c3ccoc3)cc12
inactive: Potency [1] > 11.4 µM | activity change, negative = inhibition [4] 1.35% | activity, negative = inhibition [5] -10.6% | Potency [6] > 46 µM | Potency [7] > 46 µM | outcome [8] | Potency [18] | activity change, negative = inhibition [10] 1.41% | Potency [13] | Potency [14]
30.5%: max response [10, 19]
29.1%: max response [10, 20]
active: Potency [3] 0.794 µM | Potency [11] 0.501 µM | Potency [16] 0.562 µM

Cc1ccccc1-c1nccc(NCCN2CCOCC2)n1
17.5%: max response [10, 19]
active: Potency [3] 5.01 µM
inactive: Potency [1] > 11.4 µM | activity change, negative = inhibition [2] 20.7% | activity change, negative = inhibition [4] -13.9% | activity, negative = inhibition [5] -1.96% | Potency [6] > 46 µM | Potency [7] > 46 µM | outcome [8] | Potency [9] | Potency [18] | activity change, negative = inhibition [10] 3.61% | Potency [11] | Potency [12] | Potency [13] | Potency [14]
21.4%: max response [10, 20]
